Bioassay records as filed in PubChem BioAssay.
This is a sample that favours compounds with a hit; in the whole collection about 5% have one here.
CHT allo act: CHT positive allosteric modulators, primary screen, cell-based, membrane potential dye, choline EC20; High affinity choline transporter 1 (Homo sapiens), Q9GZV3; CHT-expressing cells; hits give high values; LV-AA mutant CHT in HEK293 cells; B-score at 10 µM; hit rate 0.49% among 310,000;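 active = initial fluorescence not abnormally high and integrated response B-score, plate-corrected, over 3 SD above library mean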
Target sequence (Q9GZV3 whole entry, looked up): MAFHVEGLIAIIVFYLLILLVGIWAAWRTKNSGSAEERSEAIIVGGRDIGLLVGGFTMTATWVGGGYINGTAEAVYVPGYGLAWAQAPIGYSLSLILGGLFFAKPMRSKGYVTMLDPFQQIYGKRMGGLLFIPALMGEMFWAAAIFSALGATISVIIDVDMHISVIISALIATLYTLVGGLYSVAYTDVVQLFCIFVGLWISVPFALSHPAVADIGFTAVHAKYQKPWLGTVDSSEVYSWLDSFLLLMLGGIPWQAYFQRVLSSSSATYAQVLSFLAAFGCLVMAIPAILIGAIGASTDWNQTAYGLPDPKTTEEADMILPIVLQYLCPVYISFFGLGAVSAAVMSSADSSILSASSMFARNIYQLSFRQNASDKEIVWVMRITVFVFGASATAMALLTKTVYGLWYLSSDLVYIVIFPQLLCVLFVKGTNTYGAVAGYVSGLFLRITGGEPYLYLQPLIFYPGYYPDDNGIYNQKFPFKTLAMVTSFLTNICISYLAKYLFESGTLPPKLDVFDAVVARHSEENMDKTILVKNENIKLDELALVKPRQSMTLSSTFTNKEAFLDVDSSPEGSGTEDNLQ
AI-2 QS modul: Vibrio harveyi AI-2 quorum sensing modulators, primary screen, JMH597 strain, luminescence/OD600 ratio. Vibrio harveyi JMH597 AI-2 luminescence/OD600 ratio, 9 h; hits give low values; strain lacks LuxN and CqsS sensors; 0 = neutral-control median. hit rate 0.4% among 300,000. activity change, % at 7.5 µM; in the data active = activity change below about -75%, passing the limit was not always enough;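 note: luminescence divided by OD600 gain over 9 h not by final OD600 alone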
CHT inh: inhibitors of human choline transporter CHT. B-score at 10 µM. High affinity choline transporter 1 (Homo sapiens), Q9GZV3. hit rate 0.86% among 310,000. CHT-expressing cells, membrane potential dye, choline response; hits give low values;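 active = B-score over 3 SD under the library average, and starting fluorescence ratio not unusually high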;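 note: choline stimulus applied at its EC90 after an EC20 pre-addition; B-score computed on integrated fluorescence ratio after choline addition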
PREPL inh: PREPL enzyme inhibitors, primary screen, biochemical, fluorescence polarization; Prolyl endopeptidase-like (Homo sapiens), Q4J6C6; recombinant PREPL, fluorescence polarization activity-based probe; inhibition, % at 5.96 µM; hit rate 0.68% among 320,000; AID 2751, 2010; in the data active = inhibition above about 43%;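 note: 0% = enzyme with DMSO and 100% = wells lacking enzyme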
ALR inh: inhibitors of human ALR sulfhydryl oxidase, primary screen, biochemical, H2O2 detection, HRP-luminol luminescence, single point; FAD-linked sulfhydryl oxidase ALR (Homo sapiens), P55789; purified ALR, DTT oxidation; inhibition, % (concentration not given with the values); hit rate 3.8% among 290,000; AID 485317, 2010;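 active = mean replicate inhibition above about 79%, with every replicate also reaching it, limit read from the data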
CHT activ conf: CHT activators, confirmation, cell-based, membrane potential dye, duplicate; shares compounds with CHT allo act; CHT-expressing cells, membrane potential dye fluorescence (FDSS); % of choline EC20–EC90 response window; HEK293 expressing CHT LV-AA mutant; choline added at its EC20; activation, % at 10 µM; hit rate 91% among 2,500; AID 504833, 2011;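 active = primary screen active, with duplicate mean activation above negative control mean plus 3 SD, cut at about 11% in these data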
HEK293 MP dye: membrane potential response in parental HEK293 cells, counter-screen for CHT activator project, cell-based, membrane potential dye. hit rate 62% among 2,500. shares compounds with CHT allo act. ratio readout change at 10 µM, hits read low. membrane potential dye fluorescence (FDSS); measured after EC20 choline addition;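 active = duplicate-averaged ratio beyond 3 SD from buffer wells, up or down, though filed actives are nearly all decreases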
Numbers without * were called inactive; i = inactive; ? = inconclusive; · = no result given.

SMILES	CHT allo act	AI-2 QS modul	CHT inh	PREPL inh	ALR inh	CHT activ conf	HEK293 MP dye
CC1=Nc2cccc3cccc(c23)N1C	7.4*	13	i	3	99*	59*	-71*
COc1ccc(NC(=O)NN(C(=O)c2ccccc2)C(C)(C)C)cc1	i	13	i	0	0	·	·
Cc1c(C)n(-c2ccccc2)c2ncnc(NCCN(C)C)c12	i	-10	i	-5	-11	46*	-42*
Cc1nn(-c2ccccc2)c(C)c1NC(=O)COC(=O)c1ccccc1OC(F)F	i	13	i	-2	0	·	·
COc1ccc(Cl)cc1N1C(=N)SCC1=O	i	16	i	1	-6	·	·
CCOc1cc(N2CCOCC2)c(OCC)cc1NC(=O)c1cc(S(=O)(=O)N2CCOCC2)ccc1C	·	·	·	13	·	·	·
CNC(=S)N/N=C/c1cc(C)n(-c2ccc(Cl)c(Cl)c2)c1C	9.3*	-1	i	32	8	8	i
Cc1ccc(C(C)C)c(OCC(=O)Nc2ccc3c(c2)nc(CCN2CCCCC2)n3C)c1	i	6	i	-12	-3	25*	-27*
CC1CCc2c(sc3ncnc(SC(C)C(=O)NCC4CCCO4)c23)C1 (stereo unspecified)	i	23	i	6	·	·	·
CC(=O)N=c1c(C#N)cc2c(=O)n3cccc(C)c3nc2n1Cc1ccco1	i	7	i	-8	36	47*	-36*
Cc1ccc(C(=O)C[n+]2cccc3cc(C)ccc32)cc1	i	13	i	8	4	38*	-35*
CCOC(=O)C1(CC2CC2)CCN(Cc2cn[nH]c2-c2cccc(F)c2)CC1	i	16	i	-3	-14	22*	i
CC(C)(C)NC(=O)NC(=O)COC(=O)C1=COCCO1	i	25	i	0	-2	·	·
CCn1c(SCC(=O)N(C)c2c(N)n(Cc3ccccc3)c(=O)[nH]c2=O)nc2ccccc21	i	20	i	1	-6	·	·
Cc1cccc(C(=O)N2CCCC(Nc3ccc(F)c(F)c3)C2)n1 (stereo unspecified)	i	-4	i	20	45	·	·
CC(=O)Nc1cccc(NC(=O)CSc2ccc(-c3ccco3)nn2)c1	i	6	i	0	?	·	·
CCOC(=O)c1c(C)nc2ccc(Cl)cc2c1-c1ccccc1	i	16	i	12	-3	·	·
COCCCNC(=O)/C(C#N)=C/c1c(N2CCN(C)CC2)nc2c(C)cccn2c1=O	6.9*	5	i	2	-2	52*	-56*
COc1ccc(Cc2c(O)nc(SCC(=O)N3CCCCCC3)[nH]c2=O)cc1	i	13	i	10	57	·	·
Cc1cc(NCCCN2CCOCC2)n2nc(C)c(-c3ccc(F)cc3)c2n1	i	15	i	0	98*	52*	-65*
COC(=O)CCC(=O)Nc1sc2c(c1C#N)CCCC2	9.2*	18	i	14	-8	25*	i
C=CCN(Cc1nc(-c2ccc(OC)c(OC)c2)oc1C)C1CCS(=O)(=O)C1 (stereo unspecified)	i	3	i	4	-1	·	·
COc1ccc(OC)c(CNc2nc3ccccc3n2CCN2CCCCC2)c1	i	19	i	25	-2	34*	i
CCN1CCN(c2nc3c(C)cccn3c(=O)c2/C=C(\C#N)C(=O)NCCOC)CC1	8.7*	30	i	9	-2	60*	-62*
Cc1nn(-c2ccccc2)c(N)c1Sc1ccc([N+](=O)[O-])cc1	6.9*	8	i	8	40	36*	i
Cc1ccc(C(C)NC(=O)C2CCCO2)cc1C (stereo unspecified)	i	5	i	18	-4	·	·
Cc1ccccc1NC(=O)CSc1nnc(C)c(=O)[nH]1	i	14	i	-9	-7	·	·
